The source made the active and inactive calls.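 Rule for the calls, unless noted: active = primary screen active and over 50% activation in each of two duplicate runs; inactive = the rest.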
Tested on: TRPC4 beta (transient receptor potential cation channel C4), mouse
Test: TRPC4 cation channel opening, retest – cell-based, Fluo4 calcium, HEK293 TRPC4beta/mu-opioid, duplicates, 10 µM, confirmation (AID 2426;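 active = fluorescence ratio normalized to control raised more than 50% in primary screen plus both repeat runs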)
Conditions: Fluo4 calcium fluorescence, at 10 µM

outcome, inactive:
CCOC(=O)c1c(N)sc(C(O)(C(F)(F)F)C(F)(F)F)c1-c1ccccc1
CC1CCCN(CCCN2C(=O)C3C(C(=O)Nc4ccc(Cl)cc4)C4C=CC3(O4)C2C(=O)NC2CCCCC2)C1 (centres undefined)
O=C(C[n+]1cccc(CNC(=O)c2ccc(OC(F)F)cc2)c1)Nc1ccc(SC(F)F)cc1
Cc1ncsc1CCOC(=O)c1cccc([N+](=O)[O-])c1
CC#CC[N+](C)(C)CCCCCCCCCCCC
Cc1cc(OCc2cc(C(=O)NCCN3CCCCC3CO)no2)cc(C)c1Cl (centres undefined)
Cc1cc(N2CCC(C)CC2)nc2cccc(O)c12
Fc1ccccc1COc1ccc(Br)cc1CNCC1CCCO1 (centres undefined)
Cn1cc(CNCC2CCCO2)c(-c2ccc(Oc3ccccc3)cc2)n1 (centres undefined)
COc1cccc(C2=NN(C(=O)c3ccco3)C(c3ccco3)C2)c1 (centres undefined)
O=C(COC(=O)Cn1cnc2ccccc2c1=O)Nc1ccccc1Sc1ccc(Cl)cc1
NC(=O)c1nsc(C(=O)N(Cc2ccccc2Cl)C(C(=O)NCC2CCCO2)c2ccc(O)cc2)c1N (centres undefined)
O=C(NC1CCCCC1)N1CCN(C(c2ccccc2)c2ccccc2)CC1
Cc1ccc(NC(=S)N(CCCN(C)C)Cc2cc3cc4c(cc3[nH]c2=O)OCO4)c(C)c1
CCCC[n+]1c2ccccc2cc2ccccc21
CC(C)(C)CC(C)(C)NCC(O)COc1ccc2c(c1)CCC2 (centres undefined)
CCOc1ccc(Cl)cc1/C=N/O
O=C(C[n+]1cc(-c2ccc(Cl)c(Cl)c2)n2c1CCC2)N1c2ccccc2Sc2ccccc21
CC1CCc2c(sc3ncnc(SCC(=O)Nc4ccc(C(=O)O)cc4)c23)C1 (centres undefined)
NS(=O)(=O)c1ccc(Nc2nc(-c3ccc(O)cc3O)cs2)cc1
CCCn1c(NC(=O)c2ccc(Cl)c(S(=O)(=O)N3CCCC3)c2)nc2ccccc21

Tested on: transient receptor potential cation channel C4 beta (TRPC4), mouse
Test: TRPC4 cation channel opening, second retest – cell-based, second round, Fluo4, HEK293 TRPC4beta/mu-opioid, 1 µM, confirmation (AID 2461)
Conditions: Fluo4 calcium fluorescence, at 1 µM

outcome, inactive:
COc1ccc(CN2CCN(Cc3ccccc3F)CC2)c(OC)c1
C/C(N)=C(/C#N)C(=O)COC(=O)CC12CC3CC(CC(C3)C1)C2
CCCCC[n+]1cccc2c3ccccc3ccc21
COc1ccc(OC)c(Nc2cc(-c3ccccc3)nc(N)n2)c1
CCC1CCCCN1Cc1nc2c(c(=O)n(C)c(=O)n2C)n1Cc1ccccc1 (centres undefined)
CCOC(=O)C1CCN(C2CCN(C(=O)c3oc4c(C)c(C)ccc4c3C)CC2)CC1
O=[N+]([O-])c1cccc(-c2nnc(C3CC3)o2)c1
CCOc1c(Cl)cc(CNCC(O)c2ccccc2)cc1OC (centres undefined)
O=C(c1cccc(C(=O)N2CCN(c3ccccc3)CC2)c1)N1CCN(c2ccccc2)CC1
Cc1ccn2c(-c3csc(NCc4ccco4)n3)c(C)nc2c1
COc1ccc(Nc2nc(N)c3ccccc3n2)c(OC)c1
CCc1c(C(=O)N2CCCN(C)CC2)csc1C
COc1ccc(C)cc1N(C(=O)c1snc(C(N)=O)c1N)C(C(=O)NC1CCCC1)c1ccc(F)cc1 (centres undefined)
CC(C)(c1ccccc1)c1ccc(OCCCNCCO)cc1
Cc1ccc(-n2nc(-c3cccs3)cc2C(=O)NCC2CCCO2)c(C)c1 (centres undefined)
CC(C)CCN1CCN(Cc2ccsc2)CC1CCO (centres undefined)
CN(CC1CCCN(CCc2cccc(C(F)(F)F)c2)C1)C(=O)c1cc2ccccc2o1 (centres undefined)
Oc1ccc(CN2CCc3ccccc3C2)c2cccnc12
COc1ccc(C2C(C(C)=O)=C(O)C(=O)N2c2ccc(Br)cc2)cc1 (centres undefined)
CCOC(=O)c1c(N)sc(C(O)(C(F)(F)F)C(F)(F)F)c1-c1ccccc1
CC1CCCN(CCCN2C(=O)C3C(C(=O)Nc4ccc(Cl)cc4)C4C=CC3(O4)C2C(=O)NC2CCCCC2)C1 (centres undefined)
O=C(C[n+]1cccc(CNC(=O)c2ccc(OC(F)F)cc2)c1)Nc1ccc(SC(F)F)cc1
Cc1ncsc1CCOC(=O)c1cccc([N+](=O)[O-])c1
CC#CC[N+](C)(C)CCCCCCCCCCCC
Cc1cc(OCc2cc(C(=O)NCCN3CCCCC3CO)no2)cc(C)c1Cl (centres undefined)
Cc1cc(N2CCC(C)CC2)nc2cccc(O)c12
Fc1ccccc1COc1ccc(Br)cc1CNCC1CCCO1 (centres undefined)
Cn1cc(CNCC2CCCO2)c(-c2ccc(Oc3ccccc3)cc2)n1 (centres undefined)

From PubChem BioAssay
